Screens deposited in PubChem BioAssay by National Center for Advancing Translational Sciences (NCATS).
LASV entry inh = inhibitors of Lassa virus binding or cell entry; Lassa virus pseudotype entry inhibition, cell reporter; Potency, µM (highest dose often 37.9 µM), inactives show at the top dose activity change, negative = inhibition, actives largely listed as inhibitors; 1.2% of 300,000 active; calls by dose curve; tested in HEK293 cells; also: potency is read from the fitted curve at half-maximal effect; nearly all actives have a fitted effect of over 50% in size
VACV mCherry inh = inhibitors of vaccinia virus infection (mCherry reporter signal); Vaccinia virus mCherry reporter infection, fluorescence; Potency, µM (doses to about 36.5 µM), inactives show top-dose activity change, negative = inhibition, most hits filed as inhibitors; 0.63% of 310,000 active; calls by dose curve; tested in A549 cells; also: potency is read from the fitted curve at half-maximal effect; nearly all actives have a fitted effect of over 35% in size
FMDV antiviral = antivirals against foot and mouth disease virus; Potency, µM (doses to about 57.9 µM), inactives show at the top dose activity change, negative = inhibition, hits mostly inhibitors; 1.2% of 410,000 active; FMDV antiviral cell-based qHTS; calls by dose curve; tested in HEK293T cells; also: read-out not given here; potency is read from the fitted curve at half-maximal effect; nearly all actives have a fitted effect of over 45% in size
HCMV antiviral = human cytomegalovirus inhibition; HFF cells, HCMV-luciferase reporter, 72 h; hits give low values; activity change, negative = inhibition, % at 57.5 µM; 4.5% of 410,000 active; AID 1259415; in the data active = activity change below about -60%; inconclusive = no clear call, values can overlap the other calls; inactive = above about -39%
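Luciferase read-out from HCMV-luciferase-infected HFFs (MOI 1 PFU/cell) 72 h post infection at 37C; compounds added after 16 h cell attachment; activity normalized between buffer-only basal and Salinomycin (10uM) inhibitor controls.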
Vaccinia Venus = vaccinia inhibition (Venus reporter); Vaccinia virus Venus reporter expression, fluorescence; 0.46% of 330,000 active; AID 720580; Potency, µM (top dose mostly 36.5 µM), for the others: top-dose activity change, negative = inhibition, actives largely listed as inhibitors; calls by dose curve; tested in A549 cells; also: potency is read from the fitted curve at half-maximal effect; nearly all actives have a fitted effect of over 30% in size
Marburg entry inh = Marburg virus entry inhibition. Marburg virus pseudotyped entry inhibition, cell reporter. Potency, µM (series often up to 37.8 µM), for inactives: at the top dose activity change, negative = inhibition, actives largely listed as inhibitors. 1.8% of 300,000 active. AID 540276; calls by dose curve; tested in HEK293 cells; also: potency is read from the fitted curve at half-maximal effect
* hit, by the source's call; i = inactive; ? = inconclusive; . = no result shown; + = active, no number; ! = repeats disagree; [ ] = dose if it differs, or a comment. In the library only some 6.5% were active in any assay of this set; here they are far more common. % is scaled to controls: 0 for no effect and ±100 for the full control effect.

SMILES	LASV entry inh	VACV mCherry inh	FMDV antiviral	HCMV antiviral	Vaccinia Venus	Marburg entry inh
COc1ccccc1NC(=O)NCC(=O)Nc1ccc(F)c(F)c1	-7.5%	i	-3.6%	68.7	-2.9%	-7.8%
CCc1cc(-c2[nH]ncc2-c2nc3ccccc3n2C)c(O)cc1O	.	.	-45.3%	14.5	.	.
O=C(Nc1ccc(N2CCN(Cc3ccccc3F)CC2)cc1)c1ccc([N+](=O)[O-])o1	-13.2%	3.98µM*	?	-100.2*	?	?
CCOc1cccc(-c2cc(C(=O)N/N=C/c3ccc(OC)c(CN4CCOCC4)c3)c3ccccc3n2)c1	?	-21.8%	9.0%	0.0	-7.3%	8.2µM*
Clc1ccc2c(c1)C(c1ccccc1Cl)=NCc1nncn1-2	6.4%	-6.8%	2.2%	25.5	-7.6%	-11.2%
CN(C)S(=O)(=O)c1ccc2c(c1)N(CC(=O)Nc1ccc(F)cc1)C(=O)CS2	-21.3%[46.1 µM]	-9.8%	-9.5%	0.5	8.9%	.
CC(C)Nc1oc(-c2ccccc2)nc1-c1ccc(C(F)(F)F)cc1	.	.	.	.	.	-8.1%[14.2 µM]
CN(C)c1ccc(-c2nc3ccccn3c2Nc2ccc3c(c2)OCCO3)cc1	5.7%[46.1 µM]	-13.3%	16.8%	-95.9*	-6.5%	?
Cc1cc(/C=N/Nc2ncnc(N)c2[N+](=O)[O-])c(C)n1-c1ccccc1	1.12µM*	?	3.55µM*	-82.6*	-7.3%	?
O=S(=O)(/C(=C\c1ccc(C(F)(F)F)cc1)c1nc2ccccc2[nH]1)c1ccccc1	3.55µM*	?	11.2µM*	.	?	3.98µM*
CN1C/C(=C/c2cccnc2)C(=O)/C(=C/c2cccnc2)C1	?	?	3.16µM*	-91.6*	?	1.78µM*
NS(=O)(=O)c1cccc(NC(=O)c2cc(=O)c3ccccc3o2)c1	4.5%[46.1 µM]	-10.4%	23.6%	7.1	-8.3%	-6.9%[46.1 µM]
COc1ccc(Nc2nc(-c3ccncc3)nc3ccccc23)cc1	-9.6%[46.1 µM]	-10.3%	-27.4%	-8.9	-21.4%	2.82µM*
O=C(Nc1ccc2nc(-c3ccccc3)[nH]c2c1)c1cccs1	-16.3%	-11.6%	.	-79.4*	-13.6%	-3.6%
COc1nnc(OC)c2ccccc12	16.6%	-14.9%	.	?	-3.0%	24.9%
Clc1ccc2nccnc2c1	.	-14.4%	.	.	5.8%	.
CC(=O)Nc1nc(C)c(-c2csc(Nc3ccc(O)cc3)n2)s1	?	.	-7.8%	.	.	4.61µM*
CCOC(=O)OC[C@H]1O[C@H](c2cc(C)cc(C)c2)C=C[C@@H]1OC(=O)OCC	.	.	.	.	.	1.9%[14.2 µM]
CCCOc1ncnc2c1[nH]c1ccccc12	-16.7%	.	?	-84.9*	.	-11.6%
CCC(C)(C)n1nnnc1C(c1cc2cc(C)cc(C)c2[nH]c1=O)N1CCCC1 (stereo not drawn)	3.8%	.	17.8%	-5.2	.	?
CC(C)OC(=O)CC(=O)CSc1nc(-c2ccc(F)cc2)cc(-c2ccccc2)c1C#N	?	-9.2%	-5.2%	-62.0*	-8.2%	?
N#CCCN1CCN(C(=S)c2ccc(-c3cccc(Cl)c3)o2)CC1	25.9%	-29.6%	47.2%	20.7	-20.0%	-15.7%
C#Cc1ccc(NC(=O)C2(C)CCN2C(=O)Cc2ccc(C(C)(C)C)cc2)cc1 (stereo not drawn)	.	i	?	-83.4*	-10.4%	.
CCOc1ccc(OCCSc2nc3ccccc3[nH]2)cc1	-6.1%	-6.3%	.	-75.8*	-27.7%	-21.4%
O=C(Nc1cccc(Cl)c1)OCc1cn(-c2ccccc2)nn1	?	-1.6%	2.51µM*	-15.0	1.6%	16.4%[46.1 µM]
SMILES	LASV entry inh	VACV mCherry inh	FMDV antiviral	HCMV antiviral	Vaccinia Venus	Marburg entry inh
Cc1cc(C)cc(OCC(=O)NNC(=O)c2ccccn2)c1	.	.	-11.6%	-97.3*	.	.
O=C(Nc1ccc(Cl)c(C(F)(F)F)c1)c1ccc2c(c1)CCN2S(=O)(=O)c1ccccc1	?	?	-18.7%	-74.5*	?	?
Cc1ccc(NC(=O)C2CCN(c3ncnc4c3nc3n4CCCCC3)CC2)cc1Cl	.	.	?	-13.5	.	.
Cn1cc(C(=O)C(F)(F)F)c2ccccc21	2.2%	.	-9.6%	66.9	15.3%	13.1%
Cc1ccc(CN2CCN(Cc3ccccc3)CC2)cc1	.	.	-25.5%	22.2	.	.
CC1(C)CC(NCCN2CCN(C3=CC(=C(C#N)C#N)CC(C)(C)C3)CC2)=CC(=C(C#N)C#N)C1	.	.	-22.6%	-63.4*	.	.
O=C(NCc1ccco1)C1CCN(C(=O)c2ccc(Cl)cc2Cl)CC1	-14.3%[46.1 µM]	i	8.1%	-6.8	0.5%	3.7%[46.1 µM]
Cc1c([N+](=O)[O-])cnc(Sc2ccccc2)c1[N+](=O)[O-]	.	.	22.4µM*	-99.4*	.	.
COc1cccc(CN2CCC(c3nnc(SCC4CCCO4)n3C)CC2)c1O (stereo not drawn)	.	-12.2%	-4.8%	.	-8.5%	.
Cc1cc(=O)oc2cc(Oc3ccc([N+](=O)[O-])cc3[N+](=O)[O-])ccc12	-25.5%	i	35.5µM*	3.5	-8.5%	?
CCCCOc1ccc(C(=O)OCC(=O)NC2CCCC2)cc1	?	-9.5%	-25.4%	-99.7*	-7.6%	1.8%
CCN(CC)CCCN(C(=O)c1ccco1)c1nc(-c2ccc(C)cc2)cs1	?	?	2.4%	?	-4.8%	8.91µM*
COc1cccc(C(C)(O)c2nc(-c3cccc(C(=O)O)c3)cs2)c1 (stereo not drawn)	.	-12.4%	18.1%	2.8	3.1%	.
COc1ccccc1C(=O)N(Cc1cc2cc3c(cc2nc1N(C)C)OCO3)CC1CCCO1 (stereo not drawn)	.	-7.8%	10.7%	.	-2.5%	.
O=C1Nc2ccc(Cl)cc2C(C#CC2CC2)(C(F)(F)F)O1 (stereo not drawn)	.	i	?	-21.2	-13.3%	.
CC(=NNC(=S)N1CCN(c2ccccn2)CC1)c1nccs1	?	2.82µM*	-9.0%	.	?	?
Cc1ccc2cc(C#N)c(NCCNC(=S)NCCCN(C)C)nc2c1C	.	?	-21.8%	-12.3	12.6µM*	.
COC(=O)[C@H]1O[C@@H](c2c(OC)c(OC)c(C)c(OC)c2OC)[C@H](C)[C@@H](O)[C@@H]1C	.	.	.	.	.	6.2%[14.2 µM]
O=C(NCc1ccc2c(c1)CCN2C(=O)c1ccccc1)c1ccc(Br)o1	-28.5%[46.1 µM]	-17.5%	-26.5%	-11.5	-15.6%	.
Nc1ccc(O)cc1C(=O)OCC(=O)c1ccc(C2CCCCC2)cc1	?	?	?	-95.3*	-23.0%	?
CC(C)N(C(=O)[C@H]1C[C@H](CC(=O)NCC23CC4CC(CC(C4)C2)C3)C(=O)N2CCc3c([nH]c4cc(CCC(=O)N(C)C)ccc34)[C@]12C)C(C)C	.	-15.1%	?	-8.6	-26.9%	.
O=C(Nc1ccc(Cl)c(Cl)c1)Nc1nccs1	.	.	-18.1%	-66.3*	.	.
CCOC(=O)COc1cc(OCC(=O)OCC)c2c3c(c(=O)oc2c1)CCCC3	9.5%[46.1 µM]	i	-8.7%	-23.3	-7.6%	16.8%[46.1 µM]
CCc1ccc(Nc2n[n+](-c3ccccc3)c(-c3c(Cl)cccc3Cl)s2)cc1	.	?	28.2µM*	-98.2*	8.91µM*	.
